Among the data in the supplement of paper PMC8285479 are normalised cell viability values, retold here.

Counter-ions that a name gives are not always drawn. ± gives the standard deviation of the averaged measurements. Over roughly 1,900 compounds, “normalised cell viability (NPI; 0 = phenylarsine oxide control, 1 = DMSO control)” has its median near 1; the lowest 2% begin near 0.039. Only a selection was taken, and the lowest values are over-represented in it overall.

The subject of the test is NCI-H1944. Briefly: normalised cell viability (NPI; 0 = phenylarsine oxide control, 1 = DMSO control) (fraction of DMSO control); NCI-H1944 is a non-small cell lung cancer line; higher = more viable cells (less compound toxicity). The following applies: 6 days.
Setting [1] is: glucocorticoid arm: hydrocortisone 2.75 uM co-treatment, compound 1 µM.
Setting [2] is: glucocorticoid arm: hydrocortisone 2.75 uM co-treatment, compound 5 µM.
The mark [3] stands for this setting: glucocorticoid arm: hydrocortisone 2.75 uM pre-treated 2 days and continued, compound 1 µM.
[4] abbreviates: glucocorticoid arm: hydrocortisone 2.75 uM pre-treated 2 days and continued, compound 5 µM.
The mark [5] stands for this setting: glucocorticoid arm: vehicle, compound 1 µM.
Setting [6] is: glucocorticoid arm: vehicle, compound 5 µM.
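Note: CTB read-out in 384-well plates, triplicate wells, NPI normalised per plate against 1 µM phenylarsine oxide (0) and 0.1% DMSO (1) controls.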

For the molecule `C=CCN1CCc2c(cc(O)c(O)c2Cl)C(c2ccccc2)C1` (racemic) [(±)-Chloro-APB hydrobromide], the normalised cell viability by setting is: under setting [1], 0.9917 ± 0.0072; under setting [2], 1.02 ± 0.01; under setting [3], 0.989 ± 0.0061; under setting [4], 1 ± 0.011; under setting [5], 0.9943 ± 0.0021; under setting [6], 0.99467 ± 0.00058.
On to `N#C/C(=C\c1ccc(-c2cc(Cl)ccc2Cl)o1)C(=O)Nc1cccc2ncccc12`, for which the normalised cell viability by setting is: under setting [1], 0.971 ± 0.01; under setting [2], 0.978 ± 0.035; under setting [3], 0.984 ± 0.018; under setting [4], 0.991 ± 0.014; under setting [5], 0.9887 ± 0.0078; under setting [6], 0.989 ± 0.012.
Turning to `COc1cccc(NC(=O)/C=C/c2ccc(Cl)cc2)c1`, the normalised cell viability by setting is: under setting [1], 0.953 ± 0.015; under setting [2], 0.884 ± 0.026; under setting [3], 0.992 ± 0.029; under setting [4], 0.941 ± 0.023; under setting [5], 0.9757 ± 0.0093; under setting [6], 0.9683 ± 0.0067.
For the molecule `O=C(/C=C/c1cccc(S(=O)(=O)Nc2ccccc2)c1)NO` [Belinostat (PXD101)], the normalised cell viability under setting [1] is 0.9767 ± 0.0051; the normalised cell viability under setting [2] was determined as 0.0174 ± 0.0036; the normalised cell viability under setting [3] stood at 1.02; the normalised cell viability under setting [4] came to 0.114 ± 0.0036; the normalised cell viability under setting [5] came to 0.575 ± 0.067; the normalised cell viability under setting [6] is 0.00153 ± 0.00067.
Regarding `O=C(/C=C/C#Cc1cccc(NS(=O)(=O)c2ccccc2)c1)NO` [Oxamflatin], the normalised cell viability reads like this: under setting [1], 0.974 ± 0.015; under setting [2], 0.599 ± 0.44; under setting [3], 0.992 ± 0.019; under setting [4], 0.901 ± 0.11; under setting [5], 0.843 ± 0.17; under setting [6], 0.509 ± 0.54.
Consider `N[C@H](C(=O)O)[C@H]1C[C@@H]1C(=O)O` [(2S,1'S,2'S)-2-(carboxycyclopropyl)glycine], for which the normalised cell viability was 0.99 ± 0.0046 under setting [1]; 0.979 ± 0.019 under setting [2]; 0.994 ± 0.0095 under setting [3]; 0.978 ± 0.015 under setting [4]; 0.9847 ± 0.0055 under setting [5]; 0.9883 ± 0.0097 under setting [6].
In the case of `COC(=O)[C@]12CCC(C)(C)C[C@H]1[C@H]1C(=O)C=C3[C@@]4(C)C=C(C#N)C(=O)C(C)(C)[C@@H]4CC[C@@]3(C)[C@]1(C)CC2` [Bardoxolone Methyl], the normalised cell viability is, setting by setting: under setting [1], 0.00114 ± 0.00058; under setting [2], 1.08 ± 0.01; under setting [3], 0.00366 ± 0.0014; under setting [4], 1.1 ± 0.015; under setting [5], 0.00138 ± 0.00077; under setting [6], 0.858 ± 0.022.
Take `N.N.N.N.N.N.N.N.N.N.N.N.N.N.O.O.[Cl-].[Cl-].[Cl-].[Cl-].[Cl-].[Cl-].[Ru+4].[Ru+5].[Ru+5]` [Ruthenium red]: the normalised cell viability under setting [1] is 0.991 ± 0.01; the normalised cell viability under setting [2] turned out to be 0.974 ± 0.021; the normalised cell viability under setting [3] was determined as 1.01 ± 0.027; the normalised cell viability under setting [4] came out at 0.987 ± 0.023; the normalised cell viability under setting [5] came out at 0.995 ± 0.0052; the normalised cell viability under setting [6] was determined as 0.973 ± 0.0087.
In the case of `CC(C)(C)NCC(O)COc1cccc2[nH]c(=O)[nH]c12` (racemic), the normalised cell viability is 0.9973 ± 0.0023 under setting [1]; 0.974 ± 0.014 under setting [2]; 0.992 ± 0.015 under setting [3]; 0.988 ± 0.0076 under setting [4]; 0.9853 ± 0.0067 under setting [5]; 0.985 ± 0.0053 under setting [6].
Regarding `CC1c2cccc(O)c2C(O)=C2C(=O)C3(O)C(O)=C(C(N)=O)C(=O)C(N(C)C)C3C(O)C21` (stereo not drawn) [Doxycycline hydrochloride], the normalised cell viability was 1 under setting [1]; 0.9303 ± 0.0093 under setting [2]; 0.99 ± 0.014 under setting [3]; 0.945 ± 0.018 under setting [4]; 0.9897 ± 0.0067 under setting [5]; 0.9743 ± 0.006 under setting [6].
Regarding `COC(=O)C(C)(N)Cc1ccc(O)cc1` (racemic) [alpha-Methyl-DL-tyrosine methyl ester hydrochloride], the normalised cell viability under setting [1] was 1.004 ± 0.01; the normalised cell viability under setting [2] turned out to be 1.01 ± 0.034; the normalised cell viability under setting [3] is 1.01 ± 0.023; the normalised cell viability under setting [4] was determined as 0.999 ± 0.011; the normalised cell viability under setting [5] was 0.9943 ± 0.0057; the normalised cell viability under setting [6] came out at 1.004 ± 0.0098.
Regarding `Cc1cc(C(=O)NOCCO)c(Nc2ccc(I)cc2F)n(C)c1=O`, the normalised cell viability was found to be 0.614 ± 0.018 under setting [1]; 0.565 ± 0.035 under setting [2]; 0.66 ± 0.011 under setting [3]; 0.672 ± 0.037 under setting [4]; 0.286 ± 0.014 under setting [5]; 0.279 ± 0.013 under setting [6].
On to `Cn1c(=O)c(F)c(Nc2ccc(I)cc2F)c2c(=O)n(C[C@@H](O)CO)cnc21`, for which the normalised cell viability stood at 0.641 ± 0.035 under setting [1]; 0.629 ± 0.043 under setting [2]; 0.772 ± 0.028 under setting [3]; 0.757 ± 0.042 under setting [4]; 0.329 ± 0.013 under setting [5]; 0.226 ± 0.025 under setting [6].
On to `CCCNC[C@H](O)COc1ccccc1C(=O)CCc1ccccc1` [(S)-(-)-propafenone hydrochloride], for which the normalised cell viability stood at 0.99967 ± 0.00058 under setting [1]; 0.9747 ± 0.0047 under setting [2]; 1.02 ± 0.026 under setting [3]; 1.02 ± 0.015 under setting [4]; 0.9967 ± 0.0058 under setting [5]; 0.995 ± 0.005 under setting [6].
As to `Cc1nc(C#Cc2ccnc(Cl)c2)c(C)n1-c1ccc(OC(F)(F)F)cc1`, the normalised cell viability reads like this: under setting [1], 0.993 ± 0.021; under setting [2], 0.992 ± 0.01; under setting [3], 0.983 ± 0.015; under setting [4], 0.9747 ± 0.004; under setting [5], 1 ± 0.017; under setting [6], 1 ± 0.014.
In the case of `O=S(=O)(NCCNCC=Cc1ccc(Br)cc1)c1cccc2cnccc12`, the normalised cell viability under setting [1] was found to be 0.985 ± 0.012; the normalised cell viability under setting [2] is 0.985 ± 0.025; the normalised cell viability under setting [3] stood at 1.03 ± 0.01; the normalised cell viability under setting [4] came to 1.007 ± 0.0058; the normalised cell viability under setting [5] was found to be 1.002 ± 0.0072; the normalised cell viability under setting [6] turned out to be 0.968 ± 0.016.
For the molecule `Cc1ccccc1N1CCN(S(=O)(=O)C[C@]23CC[C@H](C[C@@H]2NC(=O)[C@@H](N)CCS(C)(=O)=O)C3(C)C)CC1` [L-368,899 hydrochloride], the normalised cell viability is 0.99 ± 0.017 under setting [1]; 0.986 ± 0.024 under setting [2]; 0.998 ± 0.013 under setting [3]; 1.01 ± 0.023 under setting [4]; 0.9847 ± 0.0035 under setting [5]; 0.9993 ± 0.0095 under setting [6].
Take `COC[C@H](NC(=O)c1cnc(C)s1)C(=O)N[C@@H](COC)C(=O)N[C@@H](Cc1ccccc1)C(=O)[C@@]1(C)CO1` [Oprozomib (ONX 0912)]: the normalised cell viability is, setting by setting: under setting [1], 0.208 ± 0.051; under setting [2], 0.0253 ± 0.0081; under setting [3], 0.7 ± 0.017; under setting [4], 0.301 ± 0.021; under setting [5], 0.0106 ± 0.0015; under setting [6], 0.00109 ± 0.00065.
`Nc1ccc(-c2ccc3ncc4ccc(=O)n(-c5cccc(C(F)(F)F)c5)c4c3c2)cn1` [Torin 2]: the normalised cell viability under setting [1] is 0.175 ± 0.0021; the normalised cell viability under setting [2] stood at 0.171 ± 0.0032; the normalised cell viability under setting [3] amounted to 0.267 ± 0.012; the normalised cell viability under setting [4] was 0.299 ± 0.0097; the normalised cell viability under setting [5] came to 0.0254 ± 0.002; the normalised cell viability under setting [6] was determined as 0.0207 ± 0.0023.
In the case of `CCC(=O)N1CCN(c2ccc(-n3c(=O)ccc4cnc5ccc(-c6cnc7ccccc7c6)cc5c43)cc2C(F)(F)F)CC1` [Torin 1], the normalised cell viability under setting [1] was 0.4 ± 0.0087; the normalised cell viability under setting [2] is 0.383 ± 0.013; the normalised cell viability under setting [3] amounted to 0.532 ± 0.018; the normalised cell viability under setting [4] was determined as 0.518 ± 0.022; the normalised cell viability under setting [5] is 0.223 ± 0.023; the normalised cell viability under setting [6] is 0.286 ± 0.01.
On to `O=C(O)[C@H]1C[C@H](C(=O)O)N1` (relative stereo) [trans-Azetidine-2,4-dicarboxylic acid], for which the normalised cell viability stood at 1.007 ± 0.0058 under setting [1]; 1.007 ± 0.0058 under setting [2]; 1.005 ± 0.0087 under setting [3]; 1.01 under setting [4]; 0.9843 ± 0.0025 under setting [5]; 0.9883 ± 0.0091 under setting [6].
Turning to `CC(C)(C)c1cnc(CSc2cnc(NC(=O)C3CCNCC3)s2)o1`, the normalised cell viability came out at 0.0382 ± 0.0034 under setting [1]; 0.036 ± 0.0061 under setting [2]; 0.148 ± 0.013 under setting [3]; 0.133 ± 0.018 under setting [4]; 0.00695 ± 0.0037 under setting [5]; 0.00933 ± 0.00035 under setting [6].
With `C=C(C)C(CC=C(C)C)CC12CC(CC=C(C)C)C(C)(C)C(CC=C(C)C)(C(=O)C(=C(O)c3ccc(O)c(O)c3)C1=O)C2=O` (stereo not drawn) [Garcinol], the normalised cell viability amounted to 1 ± 0.012 under setting [1]; 1.01 ± 0.013 under setting [2]; 0.992 ± 0.014 under setting [3]; 0.997 ± 0.027 under setting [4]; 1.007 ± 0.0052 under setting [5]; 1.001 ± 0.01 under setting [6].
